Data published in ChEMBL document CHEMBL3988442, “University of Dundee, Small-Polar-MMV Screening Library” (2021).
The campaign covered roughly 48,000 compounds. About 13,000 (27%) showed an effect of 50% or more. This is one part of the list.

These compounds were tested on Wolbachia pipientis (assay: Anti-Wolbachia Cell-Based Screen). Details: 5 µM.
Assay type: functional
Design: scale not given: in the data most compounds retested in dose-response had high values
With O=C(NCCCN1CCCCC1)c1ccc(-n2ccc3ccccc32)s1 the “Percent Effect” value was -1.697%.
With CCn1cc(S(=O)(=O)NC(CO)Cc2ccccc2)cn1 (stereo not given) the “Percent Effect” value was -18.17%.
CC(C)N(CCNCc1ccc(C#N)cc1)C1CC1 was tested, and the “Percent Effect” value was -21.35%.
For CCc1nc(CN2CCCC(N(C)Cc3cnn(C)c3)C2)no1 (stereo not given), the “Percent Effect” value was 10.72%.
O=C(NCC1CCCCC1)N1C[C@H]2C[C@H](C(=O)N3CCOCC3)[C@@H](C1)O2 was tested, and the “Percent Effect” value was -10.09%.
With COCc1nc(CN2CCOC(CNc3cccnn3)C2)cs1 (stereo not given) the “Percent Effect” value was 82.18%.
C[C@]1(O)CN(Cc2ncc[nH]2)CC[C@@H]1Oc1cccc(F)c1 was tested, and the “Percent Effect” value was 143.6%.
For COc1c(NC(=O)N(C)CCOc2ccc(F)cc2)c(C)nn1C, the “Percent Effect” value was -9.317%.
With CN(Cc1ccco1)C(=O)[C@H]1CSCN1C(=O)OC(C)(C)C the “Percent Effect” value was 12.78%.
For NC(=O)C(NC1CCN(CC2CCCCC2)CC1)c1ccccc1 (stereo not given), the “Percent Effect” value was -8.499%.
For Cc1cnn(CC2CCCN2Cc2nnc(Cc3ccccc3)o2)c1 (stereo not given), the “Percent Effect” value was 6.561%.
For COC(=O)c1cccc2nc([C@H]3CCN(Cc4ccccc4F)C3)oc12, the “Percent Effect” value was 4.5%.
In the case of O=S(=O)(c1ccc(F)cc1Cl)N1CCCC1c1ccncc1 (stereo not given), the “Percent Effect” value is reported as 106.2%.
In the case of CCCOC1CCCN(C(=O)c2cc(CN(CC)CC)c(CC)o2)C1 (stereo not given), the “Percent Effect” value is reported as 92.62%.
Cc1csc(C(=O)NCCN2CCC(c3cccs3)CC2)c1 was tested, and the “Percent Effect” value was 131.4%.
In the case of Cc1ncccc1CNCC1COC2(CCCCC2)O1 (stereo not given), the “Percent Effect” value is reported as -0.2961%.
In the case of CCN(CC)CCNC(=O)C(C)OCC(F)(F)F (stereo not given), the “Percent Effect” value is reported as -16.45%.
CC1NC(=O)COC12CCN(C(=O)Cc1ccsc1)CC2 (stereo not given) was tested, and the “Percent Effect” value was -21.8%.
With COc1cccc2cc(CNCc3ccnc(N(C)C)c3)oc12 the “Percent Effect” value was 97.53%.
In the case of CCC[C@H]1CN(c2nccc(NCC)n2)C[C@@H]1NS(=O)(=O)N(C)C, the “Percent Effect” value is reported as 9.452%.
For COc1c(C2CCCN2C(=O)c2ccc(O)nc2)c(C)nn1C (stereo not given), the “Percent Effect” value was 97.38%.
In the case of CC(=O)c1cn(CC(=O)N2CCC(O)(CO)CC2)c2ccccc12, the “Percent Effect” value is reported as -13.61%.
CSCCC(Nc1nc(C)cc(C)n1)C(=O)NC1CCCC1 (stereo not given) was tested, and the “Percent Effect” value was 67.42%.
In the case of CCN1CC[C@@]2(C(=O)N3CCOCC3)CCN(C(=O)NC)CC[C@@H]12.O=C(O)C(F)(F)F, the “Percent Effect” value is reported as -38.24%.
In the case of Cc1ccc(CN(Cc2nc3c(cnn3C)c(=O)[nH]2)C2CC2)o1, the “Percent Effect” value is reported as 96.47%.
Cc1c(Br)cccc1C(=O)NCC1CCCNC1.Cl (stereo not given) was tested, and the “Percent Effect” value was 0.4435%.
For COc1ccc(C2CC(=O)Nc3c2cnn3C)cc1 (stereo not given), the “Percent Effect” value was 32.7%.
O=C(Nc1cc(C(F)(F)F)c[nH]c1=O)N1CCOCC1 was tested, and the “Percent Effect” value was 95.88%.
In the case of COc1cc(-c2noc(C(CC(C)C)N3CCCCC3=O)n2)ccn1 (stereo not given), the “Percent Effect” value is reported as -8.352%.
COC(=O)c1ccc(S(=O)(=O)NC2CNC(=O)C2)cc1 (stereo not given) was tested, and the “Percent Effect” value was 131%.
For Cc1nc(CC(=O)NCCN2CCC(c3ccccc3C)C2)cs1 (stereo not given), the “Percent Effect” value was -10.54%.
For Cc1ccc(-c2nc(CNC3CCc4ncnn4C3)co2)c(C)c1 (stereo not given), the “Percent Effect” value was -0.6319%.
For O=C1N(C2CCCCC2)CCCC12CCN(S(=O)(=O)c1cccnc1)C2 (stereo not given), the “Percent Effect” value was 14.14%.
For CN1C(=O)CC2(CCN(S(=O)(=O)c3cccs3)CC2)c2ccccc21, the “Percent Effect” value was 10.11%.
In the case of O=C(C1CC(F)(F)C1)N1CC[C@H]2OCC[C@@]2(COCC2CC2)C1, the “Percent Effect” value is reported as -8.729%.
With Cc1[nH]c(=O)[nH]c(=O)c1CN1CCCC(CCc2ccccc2F)C1 (stereo not given) the “Percent Effect” value was 3.318%.
Cc1cc(C)c(CNC(=O)N2CCC(N3CCNC3=O)CC2)c(=O)[nH]1 was tested, and the “Percent Effect” value was -7.993%.
For O=C(Nc1cc(-n2cccc2)ccc1F)N1CCCC1, the “Percent Effect” value was -21.77%.
For O=C(Cn1ccc(=O)[nH]c1=O)NCc1cccnc1OCC(F)(F)F, the “Percent Effect” value was 7.684%.
In the case of CC(=O)NCCC(=O)NCCCOc1c(C)cccc1C, the “Percent Effect” value is reported as 1.2%.
In the case of CN(Cc1ccncn1)C(=O)C1(Oc2ccc(Cl)cc2)CCNCC1, the “Percent Effect” value is reported as -1.2%.
In the case of Cc1nn(C)c(C)c1CC(=O)N1CCCC(n2cccn2)C1 (stereo not given), the “Percent Effect” value is reported as -0.59%.
In the case of O=C(c1cc(-c2cccs2)nc2ccccc12)N1CCN(CCO)CC1, the “Percent Effect” value is reported as 26.12%.
In the case of Cc1ccc(CC(=O)N2CSCC2C(=O)N(C)Cc2ccco2)o1 (stereo not given), the “Percent Effect” value is reported as 8.524%.
CC(=O)N1CCOC(CCc2cc(-c3c(C)noc3C)ncn2)C1 (stereo not given) was tested, and the “Percent Effect” value was 154%.
For Fc1cnc(N2CCOC3(CCN(Cc4cccs4)CC3)C2)nc1.O=C(O)C(F)(F)F.O=C(O)C(F)(F)F, the “Percent Effect” value was 104.4%.
Cc1nccn1CC1CCCN1S(=O)(=O)Cc1ccon1 (stereo not given) was tested, and the “Percent Effect” value was 0.377%.
For CC(C)=CCC/C(C)=C\CNCc1ccco1, the “Percent Effect” value was -4.355%.
For O=C(CN1CCc2cncnc2C1)NC(c1ccccc1)C1CC1 (stereo not given), the “Percent Effect” value was 5.851%.
With COC(=O)N1CC(C)=C(C)CN1C(=O)Nc1ccc(Cl)cc1 the “Percent Effect” value was 87.33%.
In the case of Cc1nn(C)c(Cl)c1C1CCCN1C(=O)c1cc(C2CC2)on1 (stereo not given), the “Percent Effect” value is reported as 102.8%.
Cc1nc(C(=O)N(CC(=O)N(C)C)CC(F)(F)F)c2ccccn12 was tested, and the “Percent Effect” value was 1.81%.
CC(C)(O)c1cn(C2CCN(C(=O)CCc3ccncc3)CC2)nn1 was tested, and the “Percent Effect” value was -4.68%.
For CNc1nc(C(=O)N2CCN(c3cc(C)nc(C)c3)CC2)cs1, the “Percent Effect” value was 104.9%.
With CC(c1nccs1)N(C)C(=O)c1cc(CN(C)Cc2ccccc2)on1 (stereo not given) the “Percent Effect” value was -3.289%.
Cc1nn(C)c(N(C)C)c1CNCc1cccc(Cl)c1 was tested, and the “Percent Effect” value was 10.47%.
CN1CCCN(c2nccc(-c3cc(C(=O)O)ccn3)n2)CC1 was tested, and the “Percent Effect” value was -0.2127%.
For Cc1c(C)n(CC(O)CN2CCOCC2)c2c(Cl)cccc12.Cl (stereo not given), the “Percent Effect” value was 0.7413%.
With Cc1[nH]c2ccc(C#N)cc2c1CCNc1ncnc2c1CCNCC2 the “Percent Effect” value was 9.456%.
With CN1CC(=O)N(c2cccnc2)CC12CCN(C(=O)c1cccnc1)C2.O=C(O)C(F)(F)F.O=C(O)C(F)(F)F (stereo not given) the “Percent Effect” value was -6.437%.
With CC(=O)N[C@@H](C)C(=O)NCc1cccnc1Oc1ccccc1F the “Percent Effect” value was -9.866%.
In the case of O=C(NCCC1CN(C2CCCC2)CCO1)c1c[nH]c(=O)[nH]c1=O (stereo not given), the “Percent Effect” value is reported as 104.1%.
For CC(C)(O)CN1CC(C)(C)CN(C(=O)CCc2ccccc2)CC1=O, the “Percent Effect” value was 88.99%.
CCC(CN1CCN(C)CC1)NC(=O)C1(c2cccc(F)c2)CC1.O=C(O)CC(O)(CC(=O)O)C(=O)O (stereo not given) was tested, and the “Percent Effect” value was 126%.
O=C(NCCc1ccc(F)cc1)NCC(O)c1cccc(F)c1 (stereo not given) was tested, and the “Percent Effect” value was 98.05%.
O=C(C1CCOc2ccccc21)N1CCOc2cccc(F)c21 (stereo not given) was tested, and the “Percent Effect” value was 6.908%.
Cc1cc(CNC(=O)Nc2cc(F)cc(N3CCCC3)c2)no1 was tested, and the “Percent Effect” value was -57.71%.
Cc1csc(N2CCN(C(=O)Cc3ccc(C)s3)CC2)n1 was tested, and the “Percent Effect” value was 9.508%.
In the case of CN(CCc1ccccn1)[C@@H]1CCN(c2cc(C(N)=O)ccn2)C[C@H]1O, the “Percent Effect” value is reported as -0.6803%.
With CC(C)c1cc(NCc2csc(N(C)C)n2)nc(N)n1 the “Percent Effect” value was -34.84%.
With Cc1nc(O)c2nnn(C[C@H]3CCCN3C(=O)C(C)(C)C)c2n1 the “Percent Effect” value was 2.685%.
With Cc1cc(C)n(CC2CCCCN2CC(=O)Nc2nnc(C)s2)n1 (stereo not given) the “Percent Effect” value was -11.09%.
CCC(CC)(CC)NC(=O)Nc1nnc(-c2ccccn2)s1 was tested, and the “Percent Effect” value was -4.465%.
In the case of CCCn1cc(-c2ccnc(NC3CCc4ccccc4C3)n2)c(C)n1 (stereo not given), the “Percent Effect” value is reported as 0.5444%.
For COc1c(C2CCCN2C(=O)c2ccoc2)c(C)nn1C (stereo not given), the “Percent Effect” value was 3.459%.
For CC(C)Cc1ccc(C(=O)Cn2cnnc2[S+](C)[O-])cc1 (stereo not given), the “Percent Effect” value was 22.36%.
For NC(=O)C1CCN(C(=O)c2cc(S(=O)(=O)N3CCCCC3)cs2)CC1, the “Percent Effect” value was 2.088%.
With Cc1nnc(CN2CCCC2c2ccc(Cl)c(Cl)c2)o1 (stereo not given) the “Percent Effect” value was -0.8555%.
Cc1n[nH]c(C2CN(Cc3csc(C4CC4)n3)CCO2)n1 (stereo not given) was tested, and the “Percent Effect” value was -12.76%.
In the case of CN1CCN(CCn2cnc3c(F)cccc3c2=O)CC1, the “Percent Effect” value is reported as 0.6334%.
COc1cccc(C(=O)NC(C)CCN2CCOCC2)c1F (stereo not given) was tested, and the “Percent Effect” value was 4.529%.
With CNC(=O)C1CN(C)CCN1c1nc(C)cc(C)n1 (stereo not given) the “Percent Effect” value was 94.41%.
With N#CCCNC(=O)CSc1ccc(F)cc1F the “Percent Effect” value was -9.893%.
With O=C(c1cc(F)ccc1F)C1CCN(C(=O)c2cccnc2O)CC1 the “Percent Effect” value was -3.966%.
For CCn1cc(CN2CCCN(C(=O)c3cc(C)no3)CC2)cn1, the “Percent Effect” value was 149.7%.
In the case of CC(c1ccon1)N(C)C(=O)C1CCN(CC(N)=O)CC1 (stereo not given), the “Percent Effect” value is reported as -6.665%.
For CCCC(O)CN1CCC(=O)N(C)Cc2cc(F)ccc21 (stereo not given), the “Percent Effect” value was 92.66%.
CN(C)S(=O)(=O)N1CCC2(CC1)CC(OCC1CC1)CO2 (stereo not given) was tested, and the “Percent Effect” value was -4.528%.
In the case of O=C(C1CCCN(C2CCOCC2)C1)N1Cc2ccccc2C1 (stereo not given), the “Percent Effect” value is reported as 98.98%.
Cc1cnc(N2CCc3cc(C(=O)O)c(N(C)C)nc3CC2)nc1.O=C(O)C(F)(F)F was tested, and the “Percent Effect” value was 100.3%.
COc1cccc(CN(C)Cc2nc3cc(C)ccc3[nH]2)c1O was tested, and the “Percent Effect” value was 1.617%.
For Cc1ccc(CNC(=O)NCc2csc(C)n2)cn1, the “Percent Effect” value was -1.986%.
For CCOC(=O)c1cccc(N2CCCC3(CCC(=O)N(C4CC4)C3)C2)n1 (stereo not given), the “Percent Effect” value was 78.13%.
CN(C)c1ncc(I)c(C2CCCCN2S(C)(=O)=O)n1 (stereo not given) was tested, and the “Percent Effect” value was 26.22%.
With O=C(c1cnco1)N1C[C@@H]2CC[C@H](Oc3cccc(F)c3)[C@@H]2C1 the “Percent Effect” value was -6.458%.
